Shown is part of a subset that was picked to be rich in hits.
PKA kinase inh: PKA (human) kinase inhibition | P17612 | PKA Kemptide phosphorylation, Kinase-Glo ATP luminescence | inhibition, % at 6 µM | 0.1% of 65,000 active | AID 524;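 active = inhibition above the screen-wide mean inhibition plus 3 SD, cut at about 21% in these data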
ROCK2 inh: ROCK2 (human) kinase inhibition; O75116; purified ROCK2, Kinase-Glo ATP depletion luminescence; inhibition, % at 6 µM; 0.35% of 60,000 active;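 active = inhibition above the screen-wide mean inhibition plus 3 SD, cut at about 18% in these data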
hDAT+cocaine: human DAT dopamine uptake with cocaine, either direction. Q01959. LLC-PK1 hDAT cells, [14C]-dopamine uptake with cocaine IC80; actives deviate in either direction. B-score at 10 µM. 1.3% of 110,000 active;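 active = Z score or B-score, a plate-position-corrected score, falls beyond the plate's 99.7% confidence bounds, in either direction; inactive = both scores lie inside the 99.7% bounds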
D1 allo mod: D1 dopamine receptor (human) allosteric modulation | P21728 | HEK293 D1, CRE-luciferase, dopamine EC30 potentiation; actives deviate in either direction | B-score at 10 µM | 5.9% of 58,000 active;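 active = luminescence count or its row- and column-corrected plate score outside the 99.7% band of the plate's sample wells, on either side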
Target sequence (P21728 whole entry, looked up): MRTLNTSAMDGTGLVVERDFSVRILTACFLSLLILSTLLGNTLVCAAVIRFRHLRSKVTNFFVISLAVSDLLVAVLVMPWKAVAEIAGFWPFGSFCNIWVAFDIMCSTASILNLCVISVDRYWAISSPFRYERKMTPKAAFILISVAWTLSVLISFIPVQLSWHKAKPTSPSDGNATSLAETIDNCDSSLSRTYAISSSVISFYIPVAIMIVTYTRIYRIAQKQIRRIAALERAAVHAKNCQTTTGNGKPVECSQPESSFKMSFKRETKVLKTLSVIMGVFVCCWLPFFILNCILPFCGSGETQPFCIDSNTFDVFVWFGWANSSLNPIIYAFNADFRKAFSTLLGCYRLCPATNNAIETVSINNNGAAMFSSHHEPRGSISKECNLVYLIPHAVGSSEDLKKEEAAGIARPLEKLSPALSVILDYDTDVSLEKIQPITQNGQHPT
JNK3 inh: blocks human JNK3 kinase activity; P53779; AID 746; purified JNK3 kinase activity, HTS; 0.61% of 60,000 active; inhibition, % at 8 µM; in the data active = inhibition above about 17%
D1 mod confirm: D1 receptor (human) allosteric modulation, confirmed | luminescence at 10 µM | 88% of 2,200 active | AID 642 | HEK293 D1 CRE-luciferase, dopamine EC30 potentiation; active compounds read high | shares compounds with D1 allo mod;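 active = luminescence in either of two replicates above the same-plate mean plus 3 SD of the low-dose dopamine control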
D1 no dopamine: secondary test of D1 modulators: activity without dopamine. shares compounds with D1 allo mod. HEK293 D1 CRE-luciferase, luminescence, no dopamine; active compounds read high. luminescence at 10 µM. 0.8% of 1,900 active. AID 646; in the data active = luminescence above about 3900
Isoprot counter: counter-screen for D1 modulators: isoproterenol response in HEK293 cells; calls only at 10 µM; 63% of 2,200 active; shares compounds with D1 allo mod; HEK293 D1 CRE-luciferase, isoproterenol EC30 counter-screen;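 active = luminescence in either replicate above plate mean of wells with a partly effective reference agonist dose plus 3 SD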;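 also: isoproterenol raises cAMP through native beta-adrenoceptor Gs so signal bypasses D1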
Of the large screens only hits and unclear results are named; the others gave an inactive call (follow-up assays come after a bar, where shown).

CCOc1ccccc1-c1nc(SCC(=O)O)n[nH]1	D1 allo mod 3.8 | D1 mod confirm inactive | D1 no dopamine inactive | Isoprot counter inactive
CC1(C)Cc2c(C#N)c(N3CCOCC3)nc(-c3ccccc3)c2CO1	none (no result: D1 allo mod)
CCCSc1nc2c(cnn2-c2ccc(C)cc2)c(=O)[nH]1	D1 allo mod 10 | D1 mod confirm 20136 | D1 no dopamine inactive | Isoprot counter active
CC(C)(C)C1CCc2onc(C(=O)Nc3cccnc3)c2C1 (configuration not stated)	D1 allo mod 10 | D1 mod confirm 19704 | D1 no dopamine inactive | Isoprot counter active
CCOC(=O)c1c(N)nn(C(=O)C(C)C)c1-c1ccccc1	D1 allo mod 6.8 | D1 mod confirm 18276 | D1 no dopamine inactive | Isoprot counter active
CCOc1ccc(N(CC(=O)NC(C)(C)C)C(=O)c2ccco2)cc1	none (no result: D1 allo mod)
Cc1c(CCCC(=O)O)sc(N)c1C(=O)c1cccc(C(F)(F)F)c1	none (no result: PKA kinase inh, ROCK2 inh, D1 allo mod, JNK3 inh)
COc1ccccc1C(=O)Nc1ccc2c(c1)OCO2	none (no result: PKA kinase inh, ROCK2 inh, D1 allo mod, JNK3 inh)
COC(=O)CSc1nnc(CNS(=O)(=O)c2ccc(Cl)cc2)n1C	none (no result: PKA kinase inh, ROCK2 inh, D1 allo mod, JNK3 inh)
COc1ccc(-c2cc(C(F)(F)F)nc(N3CCOCC3)n2)cc1OC	none (no result: ROCK2 inh, D1 allo mod, JNK3 inh)
CC(C)c1nc2oc3c(NCC4CCCO4)ncnc3c2c2c1CCC2 (configuration not stated)	none (no result: D1 allo mod)
Cc1ccc(C(=O)N/C(=C\c2cccs2)C(=O)NCCCn2ccnc2)cc1C	none (no result: PKA kinase inh, ROCK2 inh, D1 allo mod, JNK3 inh)
CCOc1cc(NC(=O)c2ccccc2C)c(OCC)cc1NC(=O)C1=Cc2ccccc2OC1	none (no result: PKA kinase inh, ROCK2 inh, D1 allo mod, JNK3 inh)
N#CCC(CNc1ncc(C(F)(F)F)cc1Cl)OC(=O)c1cccc([N+](=O)[O-])c1 (configuration not stated)	none (no result: PKA kinase inh, ROCK2 inh, D1 allo mod, JNK3 inh)
C=CC[n+]1c(-c2ccc(OC)c(OC)c2)csc1NNC(=O)Nc1ccccc1	none (no result: PKA kinase inh, ROCK2 inh, D1 allo mod, JNK3 inh)
NC(=O)NC(=O)Nc1ccccc1Cl	D1 allo mod 2.8 | D1 mod confirm 7220 | D1 no dopamine inactive | Isoprot counter inactive
CCc1nnc(NC(=O)c2ccncc2)s1	D1 allo mod 2.8 | D1 mod confirm inactive | D1 no dopamine inactive | Isoprot counter inactive
Cc1ccc(Nc2nc(N)nc(CN3CCN(C(=O)c4ccco4)CC3)n2)cc1Cl	D1 allo mod 5.4 | D1 mod confirm 12072 | D1 no dopamine inactive | Isoprot counter active
CCn1c(C)csc1=NC(=O)c1ccccc1	none
Cc1ccccc1Nc1nn2c(=O)c3ccccc3nc2s1	JNK3 inh 26
Cc1ccccc1C(=O)Nc1ccc2c(c1)OCO2	D1 allo mod -4.3
COc1ccc(-n2ncc3c(N4CCCCC4)ncnc32)cc1	D1 allo mod -7.1
Cc1nc(NC(=O)c2cc3c(s2)CCCCC3)sc1C(=O)N(C)C	hDAT+cocaine 2.3
CCSc1nnc(-c2ccncc2)o1	none (no result: PKA kinase inh, ROCK2 inh, D1 allo mod, JNK3 inh)
CCOC(=O)NC(=O)CN1C(=O)NC(C)(c2ccccc2)C1=O (configuration not stated)	D1 allo mod 4.4 | D1 mod confirm inactive | D1 no dopamine inactive | Isoprot counter inactive
O=C(Nc1ccncc1)c1ccc(F)cc1	none (no result: PKA kinase inh, ROCK2 inh, D1 allo mod, JNK3 inh)
Cn1c(=O)[nH]c(=O)c2c1nc(Sc1ncccn1)n2CCCc1ccccc1	D1 allo mod 9.6 (no result: ROCK2 inh, JNK3 inh) | D1 mod confirm 18924 | D1 no dopamine inactive | Isoprot counter active
CCc1ccc2c(c1)[C@]1(C(=O)N2)[C@@H]2C(=O)N(Cc3ccccc3)C(=O)[C@@H]2[C@@H]2CCCN21	none
CC(c1ccccc1)N1C(=O)CC(Sc2ncccc2C(=O)O)C1=O (configuration not stated)	none
COc1cc(NC(=O)CCCC(=O)OCC(F)(F)C(F)F)nc(OC)n1	none
COc1ccc(-c2nc(CCNC(=O)c3ccco3)cs2)cc1OC	D1 allo mod 24 | D1 mod confirm 24816 | D1 no dopamine inactive | Isoprot counter active
Cn1cc(Cl)c(-c2nc3ccccc3[nH]2)n1	none (no result: ROCK2 inh, D1 allo mod, JNK3 inh)
COc1cccc(-c2nn(-c3ccccc3)cc2CO)c1	D1 allo mod 3.6 | D1 mod confirm 10836 | D1 no dopamine inactive | Isoprot counter active
